Consider 42 molecules from PubChem BioAssay AID624415 (National Center for Advancing Translational Sciences (NCATS), 2012).

In all, about 390,000 compounds went through this assay and about 60 (0.02%) were called active. For the sample, actives were picked, then their nearest neighbours and some compounds at random. A number with no mark means an inactive call. No stated cut-off is given here; in the data, active means activity change below about -50%; inconclusive means between about -30% and that limit; inactive means weaker than that.
On the % scale 0 is the no-effect control and ±100 the full control effect.

Sequence of Mucolipin-1 (Homo sapiens) (Q9GZU1 whole entry, looked up, the tested form may be a part): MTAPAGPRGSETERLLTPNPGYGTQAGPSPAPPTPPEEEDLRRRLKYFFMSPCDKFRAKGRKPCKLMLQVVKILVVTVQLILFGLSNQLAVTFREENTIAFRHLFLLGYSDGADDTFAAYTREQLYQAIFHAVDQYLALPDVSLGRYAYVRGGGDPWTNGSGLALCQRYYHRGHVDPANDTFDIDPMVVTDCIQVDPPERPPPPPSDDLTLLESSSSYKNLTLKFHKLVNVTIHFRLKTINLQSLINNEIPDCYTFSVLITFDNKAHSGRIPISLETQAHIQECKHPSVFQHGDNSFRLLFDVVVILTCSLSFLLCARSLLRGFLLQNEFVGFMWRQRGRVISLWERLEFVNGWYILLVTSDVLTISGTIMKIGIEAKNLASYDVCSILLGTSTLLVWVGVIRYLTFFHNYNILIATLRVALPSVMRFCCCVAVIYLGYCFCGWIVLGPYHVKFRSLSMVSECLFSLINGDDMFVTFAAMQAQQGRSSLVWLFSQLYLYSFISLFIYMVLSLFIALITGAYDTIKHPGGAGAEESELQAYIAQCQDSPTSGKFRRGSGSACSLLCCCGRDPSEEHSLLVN

This assay deals with Mucolipin-1 (Homo sapiens) (UniProt Q9GZU1). Put plainly: qHTS for Inhibitors of the Human Mucolipin Transient Receptor Potential 1 (TRPML1).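 Further: stimulus is agonist 54-4 at its EC80 concentration.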 Particulars: TRPML1-inducible cells, Ca2+ dye fluorescence, FDSS; active compounds read low; inhibition of EC80 agonist-evoked calcium signal. The text has this:
Mutations of human Mucolipin transient receptor potential 1 (TRPML1) cause type IV mucolipidosis (ML4), a devastating neurodegenerative disease in young children. […] Currently, there is no treatment for ML4. […] Under physiological conditions, TRPMLs regulate membrane trafficking by transducing information about PI(3,5)P2 levels into changes in juxtaorganellar Ca2+, thereby triggering membrane fusion/fission events in the late endocytic pathways (endolysosomal trafficking). In addition, TRPML1 mediates release of Fe2+ from late endosomes and lysosomes, which is essential for cellular iron metabolism. Thus, impaired ion (Ca2+ and Fe2+) homeostasis underlies lysosomal dysfunction and ML4 phenotypes. In ML4 cells, the problem is twofold. First, defective Ca2+-dependent membrane trafficking due to TRPML1-deficiency causes accumulation of lipids and other bio-materials in the lysosome. The second strike comes from the lysosomal iron overload (due to impairment of TRPML1's Fe2+ conductivity), which converts the accumulated materials into the nondegradable (resistant to lysosomal degradation) lipofuscin (also called aging pigment) in the lysosome. Lipofuscin accumulation dramatically compromises the functions of lysosomes.
Niemann-Pick type C (NPC) disease is another lysosome storage disease (LSD) with severe neurodegeneration during the childhood. Currently, there is no cure for NPC. […] Thus, TRPML1 is likely to be an essential regulator of lysosome ion homeostasis. We specifically hypothesize that stimulating TRPML1's Fe2+/Ca2+ channel activity in the lysosome using synthetic agonists can alleviate neurodegeneration associated with ML4 or NPC.
To this end, a high throughput screen was developed in a miniaturized format to screen against the Molecular Libraries Small Molecule Repository (MLSMR) to find small molecules that act either as inhibitors or agonist against the TRPML1 channel.
NIH Chemical Genomics Center [NCGC]
NIH Molecular Libraries Probe Centers Network [MLPCN]
Assay Submitter (PI): Haoxing Xu, University of Michigan Ann Arbor
TRPML1-DL cells are dissociated from flasks, counted and, brought up to a density of 500,000 cells per mL of media containing a 1X Tet inducer. Using a Multidrop Combi, 3 uL of this cell solution is dispensed to each well of a 1536 TC treated, black, clear bottom hi base plate for a final cell density of 1,500 cells per well. The assay plates are incubated overnight (approximately 16 hours) at 37 degrees C and 5% CO2. Using a Multidrop Combi, 2 uL of ABD Ca8 no wash dye plus quencher is added to each well. The assay plates incubate at room temperature in the dark for 45-90 minutes. The assay plate is read on the FDSS using the following protocol: 10 second baseline read, 23 nL of compounds and controls are added using 1536 pintool, agonist read for 110 seconds, 1 uL EC80 addition (4 uM final 54-4 diluted in media), antagonist read for 110 seconds.
In general terms: Quantitative high-throughput screening tests each substance at several concentrations.
Consider `Cn1c(=O)c2sccc2n2c(CCC(=O)NCc3ccccc3Cl)nnc12`, for which the activity change, negative = inhibition was 2.41%.

As for `Cn1nnnc1SCCCNCc1ccc(Cl)cc1`, the activity change, negative = inhibition was 25.2%.

Regarding `COc1ccc(Br)cc1C1C2C=CCC(C)C2C(=O)N1Cc1ccccc1` (configuration not stated), the activity change, negative = inhibition is 20.3%.

For the molecule `COc1ccc(-c2nc3sc(CCNS(=O)(=O)c4ccc(F)c(C)c4)c(C)n3n2)cc1`, the activity change, negative = inhibition is 16.5%.

Regarding `COc1ccc(C2/C=C\CN(Cc3ccco3)C(C)C(=O)N2Cc2ccc(F)cc2)cc1` (configuration not stated), the activity change, negative = inhibition is 19.9%.

`Cc1cc(OCC(=O)NCC2(N(C)C)CCCCC2)cc(C)c1Cl`: the activity change, negative = inhibition was -7.81%.

Take `Cc1ccc(C)c(N2C(=O)N(Cc3c(F)cccc3Cl)c3ccccc3S2(=O)=O)c1`: the activity change, negative = inhibition is -2.54%.

Take `Cc1cccc(Cn2c(SCc3ccc(C(=O)N4CCC(C)CC4)cc3)nc3ccncc32)c1`: the activity change, negative = inhibition is 10.3%.

Consider `COc1ccc(CN2CCC(=O)c3ccccc3S2(=O)=O)cc1`, for which the activity change, negative = inhibition was -9.22%.

For the molecule `CCOC(=O)C1CCN(C(c2ccc(F)cc2)c2sc3nc(-c4ccco4)nn3c2O)CC1` (configuration not stated), the activity change, negative = inhibition is -5.17%.

For `C#CC(C)(CC)NC(=O)Cn1nnc(-c2ccc(OCc3c(F)cccc3Cl)cc2)n1` (configuration not stated), the activity change, negative = inhibition was -6.13%.

`CN1CCN(C2(CNC(=O)COc3ccc(C(C)(C)C)cc3)CCCCC2)CC1`: the activity change, negative = inhibition was 16.1%.

`Cc1cc(C)cc(NC(=O)Cc2csc(C)n2)c1`: the activity change, negative = inhibition is 2.64%.

Turning to `Cc1ccc(C)c(Cn2c(CCCNC(=O)C3CCCCC3)nc3ccccc32)c1`, the activity change, negative = inhibition was 22.7%.

On to `Oc1ccc(Cl)cc1C1C=C(c2ccc3c(c2)OCO3)NC(c2c(F)cccc2Cl)N1` (configuration not stated), for which the activity change, negative = inhibition is -4.64%.

As to `Cc1cccc(N2CCN(C(=O)c3cnc(N4CCCC4)nc3C)CC2)c1C`, the activity change, negative = inhibition is 12.6%.

On to `Cc1ccccc1CN1CCC(CNC(=O)c2c(C)oc3ncnc(N4CCCCC4)c23)CC1`, for which the activity change, negative = inhibition was 3.2%.

For the molecule `CCc1ccc2ncc3c(-c4ccc(C)cc4)nn(CC(=O)NCc4ccccc4)c3c2c1`, the activity change, negative = inhibition was 1.33%.

Take `CCOc1ccccc1CNC(=O)c1cnc2c(-c3ccc(OCC)c(OCC)c3)c(C)nn2c1C`: the activity change, negative = inhibition was -5.19%.

On to `Cc1ccc(S(=O)(=O)N(CC(=O)Nc2ccc(Cl)cc2Cl)c2ccccc2C)cc1`, for which the activity change, negative = inhibition is 59.9%.

As to `COc1ccc(CC(=O)N2CC(=O)Nc3ccc(Br)cc3C2c2ccc(F)cc2)cc1OC` (configuration not stated), the activity change, negative = inhibition was 5.98%.

With `Cc1ccc2cccc(NC(=O)C(C)Oc3ccc(C)c(C)c3)c2n1` (configuration not stated), the activity change, negative = inhibition was -1.63%.

Regarding `CCN(CC)CCNC(=O)Cn1ncc2c3ccccc3n(Cc3ccccc3C)c2c1=O`, the activity change, negative = inhibition is 1.87%.

Take `CC(C)c1ccc(NC(=O)c2ccc3c(O)c(S(=O)(=O)c4ccccc4)c(=O)[nH]c3c2)cc1`: the activity change, negative = inhibition is 8.74%.

As to `COc1cc(OC)cc(C(=O)Nc2c(C(=O)Nc3ccc(F)cc3)oc3ccccc23)c1`, the activity change, negative = inhibition was -0.263%.

For the molecule `CCOc1ccc(-c2cc3c(=O)n(CC(=O)NCc4ccc(OC)cc4)ccn3n2)cc1`, the activity change, negative = inhibition is 14.1%.

Turning to `COc1ccccc1-n1c(-c2ccc(C)cc2)cn2c3c(=O)n(C)c(=O)n(C)c3nc12`, the activity change, negative = inhibition is -8.58%.

Turning to `COc1ccc(NC(=O)NC(C)c2c(-n3cccc3)sc(C)c2C)cc1OC` (configuration not stated), the activity change, negative = inhibition is 12.5%.

Regarding `CCc1ccc(-n2nc(C)c3c(C)cc(=O)n(CC(=O)Nc4ccc(F)cc4C)c32)cc1`, the activity change, negative = inhibition is 1.68%.

Turning to `COc1cc(NC(=O)c2noc3c2CSc2ccccc2-3)cc(OC)c1OC`, the activity change, negative = inhibition was 8.19%.

For the molecule `COc1cccc(C(=O)NC2=NC(c3ccc(N(C)C)cc3)CC(=O)N2)c1` (configuration not stated), the activity change, negative = inhibition was 4.87%.

Consider `O=C(Nc1cccc2cccnc12)C(F)(F)F`, for which the activity change, negative = inhibition was -10.4%.

`COc1cc(Br)cc2cc(S(=O)(=O)c3ccccc3)c(=O)oc12`: the activity change, negative = inhibition was 0.895%.

With `O=C(CS(=O)(=O)c1cccc2nsnc12)N1CCN(c2cccc(Cl)c2)CC1`, the activity change, negative = inhibition is -7.54%.

As for `COC(=O)c1scc(-c2ccc(C)cc2)c1S(=O)(=O)Nc1cc(Cl)c(OC)cc1OC`, the activity change, negative = inhibition was 37.6%.

For the molecule `Cc1ccc(-c2cnc(C3CC3)o2)cc1S(=O)(=O)Nc1cccc(C)c1C`, the activity change, negative = inhibition is 5.77%.

As to `COc1ccc(C2=NC3(CCCCC3)N(CC(=O)Nc3ccc(C(C)C)cc3)C2=O)cc1`, the activity change, negative = inhibition was 8.59%.

As for `CC(C)(C)n1ncc2c(=O)n(Cc3ccc(C(=O)c4ccccc4)cc3)cnc21`, the activity change, negative = inhibition was 1.11%.

For the molecule `COc1ccc(NC(=O)CSc2nnc(-c3nnn(-c4ccc(F)cc4)c3C)o2)cc1`, the activity change, negative = inhibition is 30.2%.

As for `CC(=O)Nc1ccc2nc(SCCOc3cc(C)cc(C)c3)sc2c1`, the activity change, negative = inhibition was -12.9%.

In the case of `C=C1CCN(C(CC(C)C)C(=O)NCc2cc(OC)c(OC)c(OC)c2)S(=O)(=O)c2ccccc21` (configuration not stated), the activity change, negative = inhibition is 6.7%.

As for `COc1ccc(CNC(=O)c2cc3c(=O)[nH]c4ccccc4c3s2)cc1`, the activity change, negative = inhibition was -6.35%.
